High-throughput results deposited in PubChem by The Scripps Research Institute Molecular Screening Center.
In the library only some 3.5% were active in any assay of this set; here they are far more common.
TEAD-YAP inh = TEAD-YAP interaction inhibition. HEK-TIYL cells, TEAD-Gal4/YAP UAS-luciferase luminescence. inhibition, % at 9.12 µM. 640,000 tested, 1.4% active; in the data active = inhibition above about 32%;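 also: 0% = median of test compound wells and 100% = reference inhibitor wells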
FBW7 act = activators of human E3 ligase FBW7 | Q969H0 | AlphaScreen FBW7–phospho-cyclin E peptide binding, activator screen | normalized activity (activation), % at 26.1 µM | 650,000 tested, 0.13% active | AID 1259310; in the data active = normalized activity above about 1.9%;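 also: purified mutant Fbw7 with reduced substrate affinity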
Target sequence (Q969H0 whole entry, looked up): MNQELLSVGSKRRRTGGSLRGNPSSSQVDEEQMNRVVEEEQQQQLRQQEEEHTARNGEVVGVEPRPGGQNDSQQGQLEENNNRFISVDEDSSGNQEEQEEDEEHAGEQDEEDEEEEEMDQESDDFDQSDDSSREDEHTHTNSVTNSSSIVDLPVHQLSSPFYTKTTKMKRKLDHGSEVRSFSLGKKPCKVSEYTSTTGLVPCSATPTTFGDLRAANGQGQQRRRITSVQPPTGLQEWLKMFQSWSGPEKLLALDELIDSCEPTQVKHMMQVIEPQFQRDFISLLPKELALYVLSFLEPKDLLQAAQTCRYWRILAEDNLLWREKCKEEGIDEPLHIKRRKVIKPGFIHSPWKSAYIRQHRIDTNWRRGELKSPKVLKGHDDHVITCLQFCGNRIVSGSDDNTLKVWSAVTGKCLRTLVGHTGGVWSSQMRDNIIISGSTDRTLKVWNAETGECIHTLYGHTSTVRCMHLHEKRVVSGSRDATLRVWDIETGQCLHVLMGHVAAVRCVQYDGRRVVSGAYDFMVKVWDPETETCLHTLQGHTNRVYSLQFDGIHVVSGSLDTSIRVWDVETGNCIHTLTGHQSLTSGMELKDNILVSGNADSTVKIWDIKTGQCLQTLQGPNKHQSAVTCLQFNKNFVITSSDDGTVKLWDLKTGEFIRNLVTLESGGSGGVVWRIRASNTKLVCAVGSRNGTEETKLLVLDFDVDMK
MITF primary = human MITF inhibition, primary screen; O75030; AlphaScreen MITF homodimerization, bead proximity signal; inhibition, % at 2.6 µM; 650,000 tested, 0.91% active; in the data active = inhibition above about 50%;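 also: 0% = vehicle wells with protein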
GPR151 ag = activates the human receptor GPR151 | Q8TDV0 | PathHunter beta-arrestin GPR151 cells, luminescence | activation, % at 11.2 µM | 650,000 tested, 1% active | AID 1508602; in the data active = activation above about 4.9%;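 also: 0% = median of compound wells and 100% = cells with positive control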
GPR151 confirm = human GPR151 activation, confirmation screen; shares compounds with GPR151 ag; GPR151 PathHunter beta-arrestin cells, luminescence, 90 min; % of EA-reagent control over plate median; activation, % at 11.2 µM; 6,700 tested, under 10 active;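 active = mean percent activation across replicates above the confirmation screen cutoff of 4.91%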
GPR119 counter = activates human GPR119 in a GPR151 counter-screen; shares compounds with GPR151 ag; activation, % at 11.2 µM; GPR119 PathHunter beta-arrestin cells, luminescence, 90 min; 0 = compound-well median, 100 = enzyme-acceptor control; 6,700 tested, 0.3% active;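 active = mean percent activation in the counterscreen above 29.09%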;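 also: counterscreen on off-target GPR119 to flag nonselective hits from the GPR151 activator screen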
Starred values were filed as active, the others as inactive; ! = a repeat was not active.

Screening CCC(C)C(=O)Nc1nc2c(s1)C(=O)CC(C(=O)N(C)Cc1nonc1C)C2 (centres undefined) returned TEAD-YAP inh -17, FBW7 act 0, MITF primary -5, GPR151 ag 5.7*, GPR151 confirm 0 and GPR119 counter 2.
`Cc1cc(NC(=O)NC(=O)c2ccc(Cl)c(Cl)c2)n[nH]1` gave TEAD-YAP inh -8, FBW7 act 0, MITF primary -5, GPR151 ag 6.6*, GPR151 confirm 1 and GPR119 counter 12.
`CN1C(=O)C(=Cc2cn(CC(N)=O)c3ccccc23)C(=O)N(C)C1=O` gave TEAD-YAP inh -1, FBW7 act 0, MITF primary 7 and GPR151 ag 1.
Screening COc1cccc(-c2noc(CCC(=O)NC(C)C)n2)c1 returned TEAD-YAP inh -5, FBW7 act 0, MITF primary -5, GPR151 ag 5.6*, GPR151 confirm -2 and GPR119 counter -14.
For Cc1cc(NC(=O)C(C)NCc2ccc(F)cc2)no1 (centres undefined) the results were TEAD-YAP inh -42, FBW7 act 0, MITF primary 14 and GPR151 ag 1.
Screening O=C(NC1CCCC1)N1CCN(c2nc3ccc(F)cc3s2)CC1 returned TEAD-YAP inh -2, FBW7 act 0, MITF primary 6, GPR151 ag 6.4*, GPR151 confirm 0 and GPR119 counter 6.
Screening O=C1NCC(O)=C1C=Nc1ccccc1 returned TEAD-YAP inh 3, FBW7 act 0, MITF primary -2, GPR151 ag 5.2*, GPR151 confirm -2 and GPR119 counter -15.
For COCCCNC(=O)CN(c1ccc(I)cc1)S(C)(=O)=O the results were TEAD-YAP inh 0, FBW7 act 0, MITF primary 12, GPR151 ag 6.7*, GPR151 confirm 0 and GPR119 counter 11.
For O=C(NCc1ccccc1)C1CCN(c2ccc(Nc3ccc(-n4ccnc4)cc3)nn2)CC1 the results were TEAD-YAP inh 2, FBW7 act 0, MITF primary 11 and GPR151 ag -2.
CCSc1nnc2c(n1)OC(c1cccc(Cl)c1)Nc1ccccc1-2 (centres undefined) was read as TEAD-YAP inh -15, FBW7 act 0, MITF primary 2 and GPR151 ag 0.
O=C(c1ccccc1F)N1CCc2ccccc2C1 was read as TEAD-YAP inh -11, FBW7 act 0, MITF primary 14 and GPR151 ag -1.
COC(=O)c1c(N)sc(C)c1-c1ccc(C)cc1 was read as TEAD-YAP inh -7, FBW7 act 0, MITF primary -7 and GPR151 ag -2.
Screening O=C(Cc1ccc2c(c1)CCCC2)Nc1nccs1 returned TEAD-YAP inh -8, FBW7 act 0, MITF primary 11 and GPR151 ag -1.
`O=C(CN1C(=O)/C(=C/c2ccccc2)Sc2ccccc21)NCc1ccc2c(c1)OCO2` gave TEAD-YAP inh -1, FBW7 act 0, MITF primary -2, GPR151 ag 9.0*, GPR151 confirm 0 and GPR119 counter -1.
COc1ccc([N+](=O)[O-])cc1NC(=O)c1ccc(C)o1 was read as TEAD-YAP inh -2, FBW7 act 0, MITF primary 13, GPR151 ag 9.7*, GPR151 confirm 0 and GPR119 counter -6.
COc1ccc(OC)c(CNS(=O)(=O)c2ccc3c(c2)oc(=O)n3C)c1 was read as TEAD-YAP inh 20, FBW7 act 0, MITF primary 2 and GPR151 ag -1.
`COc1ccc(/C=N/NC(=O)c2ccc(Br)o2)c(C(=O)O)c1OC` gave TEAD-YAP inh -54, FBW7 act 0, MITF primary -6 and GPR151 ag 1.
`C=CCSc1nnc2c(n1)OC(/C=C/c1ccc([N+](=O)[O-])o1)Nc1ccc(Br)cc1-2` (centres undefined) gave TEAD-YAP inh 27, FBW7 act 0, MITF primary 32, GPR151 ag 9.1*, GPR151 confirm 2 and GPR119 counter 9.
For CS(=O)(=O)Nc1nc(CC(=O)O)cs1 the results were TEAD-YAP inh 3, FBW7 act 0, MITF primary -5, GPR151 ag 5.2*, GPR151 confirm 0 and GPR119 counter 6.
O=C(Nc1ccccc1F)C1CCCN(c2nnc(N3CCCC3=O)s2)C1 (centres undefined) was read as TEAD-YAP inh 3, FBW7 act 0, MITF primary 9, GPR151 ag 5.0*, GPR151 confirm -1 and GPR119 counter -9.
For Cc1cc(C)cc(N(C(C)C(=O)O)S(C)(=O)=O)c1 (centres undefined) the results were TEAD-YAP inh -14, FBW7 act 0, MITF primary 10, GPR151 ag 5.5*, GPR151 confirm 0 and GPR119 counter 9.
NC(=O)C1CCCc2c1[nH]c1c(C(=O)O)cccc21 (centres undefined) was read as TEAD-YAP inh 1, FBW7 act 0, MITF primary -8, GPR151 ag 6.1*, GPR151 confirm -1 and GPR119 counter -1.
Nc1cc(N)nc(SCC(=O)Nc2ccc3c(c2)CCC3)n1 was read as TEAD-YAP inh -9, FBW7 act 0, MITF primary 19 and GPR151 ag -2.
Screening COc1ccc(CN2CCNC(=O)C2CC(=O)N2CCCCCC2)c(F)c1 (centres undefined) returned TEAD-YAP inh -4, FBW7 act 0, MITF primary 4 and GPR151 ag -1.
Screening O=C(OCc1nc2ccccc2s1)C1CCN(C2=NS(=O)(=O)c3ccccc32)CC1 returned TEAD-YAP inh -6, FBW7 act 0, MITF primary 7, GPR151 ag 5.6*, GPR151 confirm 1 and GPR119 counter 12.
Screening O=C(O)c1ccc(N2N=C(c3ccccc3)/C(=C\c3cccc([N+](=O)[O-])c3O)C2=O)cc1 returned TEAD-YAP inh -13, FBW7 act 0, MITF primary 8 and GPR151 ag -2.
For Cc1cc(/C=C(/C#N)c2cccc(Cl)c2)c(C)n1C the results were TEAD-YAP inh -11, FBW7 act 0, MITF primary 1, GPR151 ag 5.6*, GPR151 confirm 0 and GPR119 counter 0.
Screening COc1cccc2cc(C(N)=O)c(=Nc3ccccc3C#N)oc12 returned TEAD-YAP inh -2, FBW7 act 0, MITF primary 16 and GPR151 ag -1.
For Cc1nonc1OCCNCCNc1ccccc1[N+](=O)[O-] the results were TEAD-YAP inh 1, FBW7 act 0, MITF primary 1, GPR151 ag 5.6*, GPR151 confirm 0 and GPR119 counter 5.
Screening COc1ccccc1OCCCC(=O)Nc1nnc(C2CCCCC2)s1 returned TEAD-YAP inh -1, FBW7 act 0, MITF primary 6, GPR151 ag 5.2*, GPR151 confirm 1 and GPR119 counter 5.
